Source: PubChem BioAssay
Shown are actives, neighbours in structure and some others; about 12% of the full set was active somewhere.
HP1b binding inh: HP1-beta chromodomain-methylated histone interaction inhibition. actives 0.56% (n = 390,000). P83916. AlphaScreen HP1-beta / biotin-H3K9me3 peptide binding. Potency, µM (titrated, usually from 114 µM), actives largely listed as inhibitors; further: nearly all actives have a fitted effect of over 70% in size
Target sequence (P83916 whole entry, looked up): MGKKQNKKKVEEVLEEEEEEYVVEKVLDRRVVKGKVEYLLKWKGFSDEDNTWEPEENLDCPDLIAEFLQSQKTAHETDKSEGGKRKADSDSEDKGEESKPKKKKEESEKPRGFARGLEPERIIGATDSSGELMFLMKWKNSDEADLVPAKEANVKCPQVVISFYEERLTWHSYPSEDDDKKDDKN
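Compound inhibition of the preformed complex between 50 nM HP1-beta and 50 nM biotinylated H3K9me3 peptide was read by AlphaScreen. Buffer was PBS pH 7.4 with 0.01% Tween-20. Incubations ran 30 min at room temperature, with 10 ug/mL donor/acceptor beads.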
JMJD2A Tudor inh: blocks the human JMJD2A Tudor domain; O75164; AlphaScreen JMJD2A-Tudor / H3K4me3 peptide binding; Potency, µM (doses to about 114 µM), most hits filed as inhibitors; actives 4.4% (n = 390,000); AID 504339; further: nearly all actives have a fitted effect of over 50% in size
G9a inh: blocks human histone lysine methyltransferase G9a; Q96KQ7; G9a H3K9 monomethylation, AlphaScreen, 2 h; Potency, µM (titrated, usually from 102 µM), actives largely listed as inhibitors; actives 8.8% (n = 350,000); AID 504332; further: nearly all actives have a fitted effect of over 75% in size
Target sequence (Q96KQ7 913-1193 limits assumed): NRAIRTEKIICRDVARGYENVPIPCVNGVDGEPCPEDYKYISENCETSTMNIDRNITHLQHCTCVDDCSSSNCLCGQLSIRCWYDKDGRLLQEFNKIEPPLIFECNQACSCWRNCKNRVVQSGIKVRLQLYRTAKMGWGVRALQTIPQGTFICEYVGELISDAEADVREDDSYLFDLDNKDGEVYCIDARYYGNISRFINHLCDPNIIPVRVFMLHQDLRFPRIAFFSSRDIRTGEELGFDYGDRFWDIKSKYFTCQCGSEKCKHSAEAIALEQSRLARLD
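Compounds were preincubated with 20 nM G9a for 15 min, after which biotinylated H3K9 peptide (500 nM) and SAM (20 uM) started a 2 h room-temperature reaction. Monomethylated product was quantified by antibody-based AlphaScreen chemiluminescence.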
Sfp inh: Sfp phosphopantetheinyl transferase inhibition; Q9F4F7; Biochemical Sfp PPTase activity, qHTS; Potency, µM, actives largely listed as inhibitors; actives 3.5% (n = 310,000); AID 1490;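 further: the enzyme is Sfp with the accession as filed and its product quenches rhodamine fluorescence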
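Compounds were incubated with enzyme (final 15 nM) for 15 min at room temperature before substrate addition started the reaction. Fluorescence at 525 nm excitation, 598 nm emission was recorded immediately and after 30 minutes.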
BAZ2B inh: inhibitors of human BAZ2B bromodomain | Q9UIF8 | AlphaScreen BAZ2B-H3K14Ac peptide displacement | Potency, µM (series often up to 114 µM), usual class: inhibitors | actives 4.4% (n = 360,000) | AID 504333; further: nearly all actives have a fitted effect of over 60% in size
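AlphaScreen luminescence quantifies BAZ2B engagement of H3K14Ac peptide; the protein and biotinylated peptide are both at 50 nM final, buffer PBS pH 7.4 with 0.01% Tween-20, all steps at room temperature.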
Large screens that a line does not name were inactive; ! = a repeat was not active. The call rests on the fitted dose curve; in most records, active means well fitted curve in the direction sought with a large enough effect; inconclusive means small, poorly fitted or top-dose-only effect, or another doubt; inactive means no such curve, though single readings can be large; an effect the other way counts as inactive or inconclusive.

CCNC(=O)CCSc1nnc(-c2ccncc2)o1	none
C=CCOc1ccc(CN(C)CC(O)COc2ccc(CCC(C)=O)cc2)cc1 (stereo not drawn)	HP1b binding inh inconclusive, JMJD2A Tudor inh 1µM, G9a inh 10µM
CC(=O)N1CCC2(CC1)OC(=O)C(C)=C2C(=O)Nc1cc(C)ccc1C	none (no result: Sfp inh)
O=[N+]([O-])c1ccccc1/C=C/CN1CCN(Cc2ccc3c(c2)OCO3)CC1	HP1b binding inh inconclusive, JMJD2A Tudor inh 22.4µM, BAZ2B inh inconclusive (no result: G9a inh)
COc1ccc(N2CCN(CC(=O)c3ccc(Cl)cc3)CC2)cc1	JMJD2A Tudor inh inconclusive, G9a inh 22µM, BAZ2B inh inconclusive
O=C(Cc1ccc(F)cc1)Nc1nc(-c2ccc(F)cc2)cs1	none
Cc1cccc(-c2nc(CC(=O)Nc3cccc(S(=O)(=O)NC4=NCCC4)c3)cs2)c1	G9a inh inconclusive (no result: Sfp inh)
Oc1[nH]c2ccccc2c1N=Nc1cccc(Cl)c1	none
CC1CCCN(S(=O)(=O)c2cc(C(=O)NCCc3ccc(S(N)(=O)=O)cc3)ccc2Cl)C1 (stereo not drawn)	none (no result: G9a inh, Sfp inh, BAZ2B inh)
CN(/C=C/C(=C/C=[N+](C)c1ccccc1)OCCCS(=O)(=O)[O-])c1ccccc1	G9a inh inconclusive, BAZ2B inh inconclusive (no result: Sfp inh)
Cc1scc2c1N(C(=O)CN1CCN(C)CC1)c1ccccc1NC2=O	G9a inh 35.5µM!, BAZ2B inh inconclusive
O=C(Cc1sc(Nc2ccccc2)nc1-c1ccccc1)NCc1ccccc1	HP1b binding inh inconclusive, G9a inh 50.1µM, Sfp inh inconclusive
COc1cc(-c2nnc(-c3ccc(N4CCOCC4)cc3)o2)cc(OC)c1OC	none
COc1ccnc2c1c(=O)n(Cc1c(F)cccc1Cl)c(=O)n2C	none
O=C(NNc1ccc(F)cc1)c1c(F)cccc1Cl	G9a inh inconclusive
O=c1[nH]c(/C=C\c2ccc(O)c(Cl)c2)nc(O)c1[N+](=O)[O-]	G9a inh 50.1µM
COc1cc(Cn2ccnc2)c(OC)cc1Cn1ccnc1	G9a inh inconclusive, BAZ2B inh 79.4µM
COc1ccc(-c2cc(=O)c3c(O)c(OC)c(OC)c(OC)c3o2)cc1OC	none (no result: HP1b binding inh, JMJD2A Tudor inh, G9a inh, BAZ2B inh)
Cc1cc(C(F)(F)F)nn1Cc1n[nH]c(=S)n1-c1ccc(F)cc1	G9a inh 10µM
CCOc1ccc(N2C(=O)c3cccnc3C2=O)cc1	JMJD2A Tudor inh inconclusive, BAZ2B inh 56µM
Cc1cc(N=Cc2c(O)n(-c3ccc(C)c(C)c3)c(=O)c3ccccc23)no1	none (no result: HP1b binding inh, JMJD2A Tudor inh)
C=C(Cl)COc1cc(C)cc2oc(=O)cc(CC)c12	none
COc1ccc(C(=O)NC2CC2)cc1OC1CCN(Cc2ccc(F)cc2)CC1	none
COC(=O)CSc1nc2c(c(-c3ccco3)c1C#N)CCCC2	G9a inh 2.24µM, Sfp inh 35.5µM, BAZ2B inh 28.2µM
COc1ccccc1-n1cc2c([N+](=O)[O-])cc([N+](=O)[O-])cc2n1	G9a inh 10µM, BAZ2B inh inconclusive
C=CCc1cccc(C=Nc2cc(Br)ccc2O)c1O	JMJD2A Tudor inh inconclusive, G9a inh 45µM, Sfp inh inconclusive, BAZ2B inh inconclusive
COC(=O)C1=C[C@@H](C(=O)OC)C2C3=C(C(=O)[C@@]2(CC(C)C)NC(=O)c2ccccc2)[C@H](C)n2c(=O)n(C)c(=O)n2[C@@H]3C1 (stereo partly drawn)	none (no result: G9a inh, BAZ2B inh)
O=C(CN1C(=O)CCC1=O)NNc1ccc2ccccc2c1	G9a inh 8.9µM
CCOc1ccc(-c2nc(C)c(C(C)=O)n2O)cc1	G9a inh inconclusive, Sfp inh 18µM
COc1cccc(C(c2sc3ncnn3c2O)N2CCN(C(=O)c3ccco3)CC2)c1 (stereo not drawn)	none
C[C@H](O)CO[C@H]1[C@H]2O[C@H]3[C@H](O)[C@@H](O)[C@@H](O[C@H]4[C@H](O)[C@@H](O)[C@@H](O[C@H]5[C@H](O)[C@@H](O)[C@@H](O[C@H]6[C@H](O)[C@@H](OC[C@H](C)O)[C@@H](O[C@H]7[C@H](O)[C@@H](OC[C@H](C)O)[C@@H](O[C@H]8[C@H](O)[C@@H](O)[C@@H](O[C@@H]([C@@H]1O)[C@@H](CO)O2)O[C@@H]8CO)O[C@@H]7CO)O[C@@H]6CO)O[C@@H]5CO)O[C@@H]4CO)O[C@@H]3CO	none (no result: HP1b binding inh, JMJD2A Tudor inh, G9a inh, BAZ2B inh)
CS(=O)(=O)N1CCC(C(=O)Nc2c(F)cccc2F)CC1	none
Cc1c(C(=O)O)sc2nc(/C=C/c3ccccc3OC(F)F)[nH]c(=O)c12	HP1b binding inh inconclusive, JMJD2A Tudor inh 16µM, G9a inh inconclusive, Sfp inh inconclusive, BAZ2B inh 71µM
CCC(CC)c1nnc(NC(=O)CCc2ccc(OC)cc2)s1	G9a inh inconclusive, Sfp inh 44.7µM, BAZ2B inh inconclusive
Cc1cc(C)nc(SC2CC(=O)N(c3ccc(C)c(C)c3)C2=O)n1 (stereo not drawn)	none (no result: G9a inh)
C#CCN1C(=O)S/C(=C/C=C/c2ccc(N(C)C)cc2)C1=O	HP1b binding inh 20µM, JMJD2A Tudor inh 25µM, G9a inh 8.9µM, BAZ2B inh 10µM
COc1ccc(N2Cc3cccc(C(=O)N4CCOCC4)c3C2=O)cc1	none
NC(=O)c1sc2nc3c(c(-c4ccco4)c2c1N)CCC3	JMJD2A Tudor inh 79µM, G9a inh inconclusive, Sfp inh 10µM, BAZ2B inh inconclusive
COc1cc(/C=C(\C#N)C(=O)N2CCCCC2)ccc1O	none
O=C(c1ccc(OC2CCN(Cc3ccccn3)CC2)cc1)N1CCC[C@H]1CO	JMJD2A Tudor inh inconclusive, G9a inh inconclusive
O=C(Cc1ccccc1)N/N=C/C=C/c1cccc([N+](=O)[O-])c1	none
COCCC1CCCCN1C(=O)c1cc(COc2ccc(-n3cncn3)cc2)on1 (stereo not drawn)	none
CCc1ccccc1NC(=O)C1CCN(C(=O)N2CC(C)Oc3ccc(Cl)cc32)CC1 (stereo not drawn)	HP1b binding inh inconclusive, JMJD2A Tudor inh inconclusive, G9a inh inconclusive (no result: Sfp inh)
CCOC(=O)C1=NOC(CNC(=O)c2ccccc2Cl)C1 (stereo not drawn)	none
O=C(N/N=C1/C[C@@H](O)[C@@H](O)[C@@H]2[C@@H]3C(=O)N(Cc4ccc5c(c4)OCO5)C(=O)[C@H]3CC[C@@H]12)OCc1ccccc1	none (no result: HP1b binding inh, JMJD2A Tudor inh, G9a inh, BAZ2B inh)
CC(C)CN(C(=O)Cn1c(Cl)nc2c1c(=O)n(C)c(=O)n2C)C1CCS(=O)(=O)C1 (stereo not drawn)	none (no result: Sfp inh)
COc1ccc(CN(C)CC(=O)Nc2c(C)cccc2C)c(OC)c1	none
CCOC(=O)N/N=C/c1ccc(C)o1	none
Cc1ccc(N2C(=O)c3ccccc3C2C(=O)c2cc(C)ccc2O)cc1 (stereo not drawn)	HP1b binding inh inconclusive, JMJD2A Tudor inh inconclusive, G9a inh 7.9µM, Sfp inh inconclusive
O=C(CC(c1ccco1)C1CCCCC1=O)c1ccco1 (stereo not drawn)	G9a inh 56µM, BAZ2B inh inconclusive
CC(C)C[C@@H](CNCC(=O)[C@H](CC(C)C)NC(=O)c1[nH]cnc1C(=O)N[C@H](CN)CC(C)C)NC(=O)c1nc[nH]c1C(=O)N[C@@H](CC(=O)O)C(=O)O	JMJD2A Tudor inh 79µM (no result: G9a inh, Sfp inh, BAZ2B inh)
O=C(NCc1ccccc1)c1nnc(Cc2cccc(F)c2)o1	none (no result: Sfp inh)
CC(C)(C)N=C1C([N+](=O)[O-])=CC=C2C1=NC1(CCCCC1)N2O	HP1b binding inh 25µM, JMJD2A Tudor inh 6.3µM, G9a inh 3.5µM, Sfp inh inconclusive, BAZ2B inh 5.6µM
COc1ccc(C(=O)c2coc3c2C(=O)C(=O)c2ccccc2-3)cc1	HP1b binding inh inconclusive, JMJD2A Tudor inh inconclusive, Sfp inh 31.6µM, BAZ2B inh 25.1µM (no result: G9a inh)
O=c1cc(O)cc(/C=C/c2ccc(O)c(O)c2)o1	G9a inh 3.98µM (no result: HP1b binding inh, JMJD2A Tudor inh, Sfp inh, BAZ2B inh)
